# Measured values published in PubChem BioAssay (NCATS).
# Inconclusive results are not listed. The source made the active and inactive calls. Calls come from the whole dose curve; as a rule, active = well fitted curve in the direction sought with a large enough effect; inconclusive = small, poorly fitted or top-dose-only effect, or another doubt; inactive = no such curve, though single readings can be large; an effect the other way counts as inactive or inconclusive.
# Legend:
# [1] = P-glycoprotein substrates identified in KB-8-5-11 adenocarcinoma cell line, qHTS therapeutic library screen (AID 1346987); note: nearly all actives have a fitted effect of over 65% in size
# Outline: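 P-gp-mediated resistance screen: KB-8-5-11 cells treated 72 h with compounds in dose-response. CellTiter-Glo viability.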
# [2] = Primary qHTS for inhibitors of nuclear receptor binding SET domain protein 2 (NSD2) in an isogenic RCH-ACV NSD2 p.E1099K mutant (9B) (AID 1645876); note: potency is the fitted concentration of half-maximal effect; nearly all actives have a fitted effect of over 70% in size
# [3] = Primary qHTS for inhibitors of nuclear receptor binding SET domain protein 2 (NSD2) in an RCH-ACV wild type WT cells (2C) (AID 1645877); note: potency is the fitted concentration of half-maximal effect; nearly all actives have a fitted effect of over 70% in size
structure (smiles),measurement,setting,value
CN(C)CCOc1ccc(-c2nc(-c3ccc4c(c3)CC/C4=N/O)c(-c3ccncc3)[nH]2)cc1,Potency,[1],inactive
same,Potency,[2],3.66 µM (active)
same,Potency,[3],7.31 µM (active)
